Test results reported in PubChem BioAssay.
Values without a mark were called inactive. The source made the active and inactive calls.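 The calls were made as follows, unless noted: active = mean inhibition above 46.68%, the untreated control wells mean plus 3 SD; inactive = the rest.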

What was measured:
[1] = biological target: Nuclear receptor coactivator 3 (Homo sapiens) (UniProt Q9Y6Q9); assay: SRC3 coactivator transcriptional activity inhibitors, confirmation, cell-based, luminescence, quadruplicate (AID 588792;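 active = mean inhibition over 43.08%, the solvent-only control mean plus 3 SD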;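 also: 0% = DMSO treated cells and 100% = gossypol at 36 µM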); settings: HEK293 GAL4-SRC3 luciferase reporter, at 3.6 µM, active compounds read high
Chain of Nuclear receptor coactivator 3 (Homo sapiens) (Q9Y6Q9 whole entry, looked up, the tested form may be a part): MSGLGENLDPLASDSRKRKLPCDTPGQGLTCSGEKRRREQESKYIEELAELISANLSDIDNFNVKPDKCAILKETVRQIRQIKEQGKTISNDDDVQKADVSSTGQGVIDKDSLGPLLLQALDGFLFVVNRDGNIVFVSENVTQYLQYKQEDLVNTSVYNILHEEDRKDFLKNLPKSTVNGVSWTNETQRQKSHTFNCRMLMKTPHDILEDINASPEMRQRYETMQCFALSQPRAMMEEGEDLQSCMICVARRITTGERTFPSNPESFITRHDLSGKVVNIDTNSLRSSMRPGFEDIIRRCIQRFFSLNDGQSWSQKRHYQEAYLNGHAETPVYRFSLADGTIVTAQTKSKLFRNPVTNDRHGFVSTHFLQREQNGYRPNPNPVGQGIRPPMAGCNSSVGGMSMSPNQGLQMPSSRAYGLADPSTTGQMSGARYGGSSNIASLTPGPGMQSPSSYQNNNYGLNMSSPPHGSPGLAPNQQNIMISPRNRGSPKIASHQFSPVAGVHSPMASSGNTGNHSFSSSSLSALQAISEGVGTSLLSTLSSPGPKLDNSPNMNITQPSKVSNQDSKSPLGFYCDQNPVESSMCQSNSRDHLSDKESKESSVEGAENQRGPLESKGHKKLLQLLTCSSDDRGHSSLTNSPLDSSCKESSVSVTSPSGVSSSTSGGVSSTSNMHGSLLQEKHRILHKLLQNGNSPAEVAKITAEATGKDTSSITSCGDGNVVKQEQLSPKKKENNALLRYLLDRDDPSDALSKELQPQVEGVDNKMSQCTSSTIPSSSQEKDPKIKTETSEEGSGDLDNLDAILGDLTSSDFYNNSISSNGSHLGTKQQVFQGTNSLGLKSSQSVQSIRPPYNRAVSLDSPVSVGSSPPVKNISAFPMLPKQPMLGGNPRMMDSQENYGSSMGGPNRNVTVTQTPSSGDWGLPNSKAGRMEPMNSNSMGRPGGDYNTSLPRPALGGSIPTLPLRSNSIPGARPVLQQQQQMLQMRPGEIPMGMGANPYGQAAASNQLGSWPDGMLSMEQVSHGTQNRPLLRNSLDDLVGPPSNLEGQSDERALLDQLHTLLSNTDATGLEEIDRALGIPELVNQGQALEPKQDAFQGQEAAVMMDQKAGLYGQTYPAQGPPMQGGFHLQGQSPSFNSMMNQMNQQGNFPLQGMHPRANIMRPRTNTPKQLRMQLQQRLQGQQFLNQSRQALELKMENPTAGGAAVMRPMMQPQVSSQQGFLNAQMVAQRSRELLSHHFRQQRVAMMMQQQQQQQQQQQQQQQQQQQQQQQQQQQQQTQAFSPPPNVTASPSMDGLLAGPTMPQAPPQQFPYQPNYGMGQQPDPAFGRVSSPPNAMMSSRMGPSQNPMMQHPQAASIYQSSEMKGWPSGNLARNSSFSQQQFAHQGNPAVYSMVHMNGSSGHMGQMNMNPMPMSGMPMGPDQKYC

[2] = test system: transactivating tegument protein VP16 (Human herpesvirus 1), Gal4-VP16 luciferase reporter; assay: VP16 transactivation inhibitors, counter-screen for SRC3 inhibitor project, cell-based, luminescence, high throughput (AID 588794; in the data active = inhibition above about 30%); settings: mammalian cells, VP16-driven luciferase reporter luminescence; at 3.6 µM; active compounds read high
[3] = biological target: Nuclear receptor coactivator 1 (Homo sapiens) (UniProt Q15788); assay: SRC1 coactivator transcriptional activity inhibitors, confirmation, cell-based, luminescence, quadruplicate (AID 588820); settings: HEK293 GAL4-SRC1 luciferase reporter, at 3.6 µM, active compounds read high;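 also: 0% = DMSO wells and 100% = gossypol 36 µM treated wells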
Chain of Nuclear receptor coactivator 1 (Homo sapiens) (Q15788 whole entry, looked up, the tested form may be a part): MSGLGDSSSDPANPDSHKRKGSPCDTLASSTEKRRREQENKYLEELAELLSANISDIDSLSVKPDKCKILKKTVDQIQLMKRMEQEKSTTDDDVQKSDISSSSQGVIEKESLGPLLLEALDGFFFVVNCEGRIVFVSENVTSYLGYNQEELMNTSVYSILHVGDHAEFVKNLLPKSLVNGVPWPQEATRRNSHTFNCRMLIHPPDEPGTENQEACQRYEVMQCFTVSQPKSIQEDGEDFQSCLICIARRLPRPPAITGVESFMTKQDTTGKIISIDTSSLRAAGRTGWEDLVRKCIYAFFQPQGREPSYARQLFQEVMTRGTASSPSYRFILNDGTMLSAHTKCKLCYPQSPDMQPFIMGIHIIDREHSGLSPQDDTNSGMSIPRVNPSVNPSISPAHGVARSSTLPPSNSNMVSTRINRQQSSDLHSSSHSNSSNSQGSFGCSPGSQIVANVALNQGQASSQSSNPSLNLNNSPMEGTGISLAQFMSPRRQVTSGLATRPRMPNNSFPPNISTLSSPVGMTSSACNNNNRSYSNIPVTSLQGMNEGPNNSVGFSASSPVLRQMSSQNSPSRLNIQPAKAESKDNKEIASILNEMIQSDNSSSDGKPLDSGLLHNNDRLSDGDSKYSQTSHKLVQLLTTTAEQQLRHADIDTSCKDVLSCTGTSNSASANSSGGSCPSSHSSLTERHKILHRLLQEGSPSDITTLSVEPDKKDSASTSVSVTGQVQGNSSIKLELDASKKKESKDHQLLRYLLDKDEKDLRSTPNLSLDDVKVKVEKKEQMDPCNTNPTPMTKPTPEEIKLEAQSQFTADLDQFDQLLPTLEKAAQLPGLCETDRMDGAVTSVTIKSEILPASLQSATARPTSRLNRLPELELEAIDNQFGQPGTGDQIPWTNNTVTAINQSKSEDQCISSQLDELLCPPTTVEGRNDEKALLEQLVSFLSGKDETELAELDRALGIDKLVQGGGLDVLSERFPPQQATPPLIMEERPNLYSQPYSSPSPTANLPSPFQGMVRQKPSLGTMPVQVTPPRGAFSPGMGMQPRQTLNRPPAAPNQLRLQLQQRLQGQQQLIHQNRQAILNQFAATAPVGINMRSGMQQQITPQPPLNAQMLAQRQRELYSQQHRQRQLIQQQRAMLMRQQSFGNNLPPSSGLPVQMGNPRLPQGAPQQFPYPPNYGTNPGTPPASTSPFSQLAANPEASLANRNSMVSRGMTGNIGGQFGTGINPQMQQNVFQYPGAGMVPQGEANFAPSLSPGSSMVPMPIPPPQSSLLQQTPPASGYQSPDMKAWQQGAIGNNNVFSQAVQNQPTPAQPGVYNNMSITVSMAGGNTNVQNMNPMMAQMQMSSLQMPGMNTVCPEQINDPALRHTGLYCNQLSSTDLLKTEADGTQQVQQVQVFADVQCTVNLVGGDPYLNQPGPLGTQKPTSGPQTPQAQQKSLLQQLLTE

[4] = VP16 transactivation inhibitors, counter-screen for SRC1 inhibitor project, cell-based, luminescence, high throughput (AID 588824; in the data active = inhibition above about 25%); settings: cell-based VP16 transactivation luciferase luminescence; at 3.6 µM; active compounds read high
[5] = test system: transactivating tegument protein VP16 (Human herpesvirus 1); assay: VP16 transactivation reporter inhibitors, counter-screen for SRC2 inhibitor project, cell-based, luminescence, single concentration (AID 652007; in the data active = inhibition above about 36%); settings: cell-based VP16 transactivation luciferase reporter, at 8.9 µM, active compounds read high
[6] = biological target: Nuclear receptor coactivator 2 (Homo sapiens) (UniProt Q15596); assay: SRC2 coactivator transcriptional activity inhibitors, confirmation, cell-based, luminescence, HEK293, triplicate (AID 652008;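 active = mean inhibition above 46.5%, the solvent-only control mean plus 3 SD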;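 also: 0% = DMSO-treated cells and 100% = Gossypol at 36 µM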); settings: HEK293 GAL4-SRC2 luciferase reporter, at 8.9 µM, active compounds read high
Chain of Nuclear receptor coactivator 2 (Homo sapiens) (Q15596 whole entry, looked up, the tested form may be a part): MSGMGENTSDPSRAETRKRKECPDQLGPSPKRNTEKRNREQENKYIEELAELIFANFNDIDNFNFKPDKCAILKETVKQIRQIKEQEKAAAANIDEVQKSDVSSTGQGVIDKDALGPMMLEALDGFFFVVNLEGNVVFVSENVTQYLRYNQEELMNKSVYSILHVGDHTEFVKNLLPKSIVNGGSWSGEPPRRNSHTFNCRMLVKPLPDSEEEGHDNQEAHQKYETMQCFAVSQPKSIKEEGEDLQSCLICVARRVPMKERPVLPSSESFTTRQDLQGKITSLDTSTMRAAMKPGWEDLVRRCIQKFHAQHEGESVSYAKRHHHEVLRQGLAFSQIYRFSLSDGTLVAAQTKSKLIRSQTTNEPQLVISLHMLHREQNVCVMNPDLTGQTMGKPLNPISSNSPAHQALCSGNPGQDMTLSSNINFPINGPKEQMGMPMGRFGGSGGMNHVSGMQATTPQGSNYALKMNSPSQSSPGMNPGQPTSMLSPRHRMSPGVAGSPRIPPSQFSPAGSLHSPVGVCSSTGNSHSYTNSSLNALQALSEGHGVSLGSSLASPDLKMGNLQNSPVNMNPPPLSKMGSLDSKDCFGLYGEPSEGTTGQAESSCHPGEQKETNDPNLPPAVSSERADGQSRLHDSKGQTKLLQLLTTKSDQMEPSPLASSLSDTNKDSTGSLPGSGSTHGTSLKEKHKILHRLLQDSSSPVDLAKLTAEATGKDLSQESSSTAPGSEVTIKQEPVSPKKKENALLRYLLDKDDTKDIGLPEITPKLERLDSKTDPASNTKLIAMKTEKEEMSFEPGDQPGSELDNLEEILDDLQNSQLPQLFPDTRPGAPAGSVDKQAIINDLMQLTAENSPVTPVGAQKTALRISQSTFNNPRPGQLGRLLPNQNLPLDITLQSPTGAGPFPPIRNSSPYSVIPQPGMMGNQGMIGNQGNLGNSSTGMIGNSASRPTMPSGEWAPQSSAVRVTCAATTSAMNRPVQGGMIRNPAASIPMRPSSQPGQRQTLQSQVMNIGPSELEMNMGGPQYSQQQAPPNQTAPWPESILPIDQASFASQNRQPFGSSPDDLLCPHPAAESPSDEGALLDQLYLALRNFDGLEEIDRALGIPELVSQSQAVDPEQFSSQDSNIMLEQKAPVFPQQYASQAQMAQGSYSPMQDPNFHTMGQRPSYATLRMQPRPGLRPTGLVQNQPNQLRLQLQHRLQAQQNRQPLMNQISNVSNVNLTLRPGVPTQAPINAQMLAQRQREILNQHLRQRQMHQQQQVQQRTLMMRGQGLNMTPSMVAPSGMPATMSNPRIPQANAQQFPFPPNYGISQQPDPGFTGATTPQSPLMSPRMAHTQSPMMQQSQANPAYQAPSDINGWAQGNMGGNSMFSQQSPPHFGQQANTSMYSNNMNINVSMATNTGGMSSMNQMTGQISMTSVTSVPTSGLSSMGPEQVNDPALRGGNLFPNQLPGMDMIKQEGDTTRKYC

Compound	inhibition [1]	inhibition [2]	inhibition [3]	inhibition [4]	inhibition [5]	inhibition [6]
Cc1c(CC(=O)NCCCC(=O)O)c(=O)oc2cc3c(cc12)CCC(C)(C)O3	35.8%	17.2%	15.6%	15.5%	58.8% (active)	60.9% (active)
COc1ccc2ncn(-c3ccccc3)c2c1	49.2% (active)	32.7% (active)	46.1%	23.7%	-12.1%	38.2%
O=C(CCCN1C(=O)/C(=C/c2ccccc2Cl)SC1=S)NNC(=O)c1ccncc1	14.7%	8.23%	10.8%	10.8%	40.6% (active)	65.4% (active)
CC(C)(C)c1ccc(Oc2ccc(N)cn2)cc1	39.6%	20.4%	2.49%	18.6%	69% (active)	88.9% (active)
COc1ccc2[nH]c3c(c2c1)CC(C)NC3=O (stereo not given)	73% (active)	49.7% (active)	67.3% (active)	52.2% (active)	14.3%	41.6%
COCC(C)n1c(C)cc(C(=O)COC(=O)c2cccn2C)c1C (stereo not given)	9.47%	-13.8%	-58.2%	-61%	48.1% (active)	57.2% (active)
c1ccc2c(-c3ccc4nncn4c3)cncc2c1	79% (active)	54.1% (active)	65.9% (active)	56.4% (active)	-5.43%	46.3%
COc1ccc(/C=C2\CC/C(=C\c3ccc(OC)c(OC)c3)C2=O)cc1OC	30.9%	10.7%	16.2%	16.9%	41.5% (active)	77.9% (active)
COc1cncc(-c2cnc3sc(NCCc4ccccn4)nn23)c1	56.8% (active)	33.6% (active)	48.4% (active)	30.6% (active)	3.51%	50.2% (active)
CCOC(=O)c1cccc2c1-c1ccccc1/C2=N/O	39.8%	23.7%	46.5%	23.2%	-10.8%	24.9%
